Compound activity from PubChem.
zVAD death inh: blocks zVAD induced death of L929 cells; actives 0.38% (n = 220,000); L929 zVAD necroptosis rescue, ATP luminescence, 24 h; with zVAD 60 µM; viability rescue, % at 10 µM;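 active means activation, scaled between plate controls, above about 75%, limit read from the data; inactive means activation under that limit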;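 further: 0% = zVAD with DMSO and 100% = DMSO alone without zVAD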
TNF death inh: TNF-alpha cell death inhibition in Jurkat FADD-/- cells | Jurkat FADD-/- TNF necroptosis rescue, ATP luminescence, 24 h; 0 = TNF only, 100 = no-TNF cells | activation (protection from cell death), % at 10 µM | actives 0.068% (n = 220,000) | AID 463075;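 active means activation, meaning protection from cell death, of at least 50% relative to plate controls; inactive means activation below 50%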;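 further: necroptosis triggered by 40 ng/mL TNF-alpha added together with compound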
Hsp70 activator: switches on Hsp70 transcription | HeLa Hsp70 promoter luciferase reporter, luminescence; scaled: vehicle 0, proteasome-inhibitor control 100% | activation, % at 10 µM | actives 0.04% (n = 200,000) | AID 1203;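 active means activation above the mean across all tested compounds plus 3 SD, cutoff set per campaign, cut at about 5.5% in these data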;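 further: 100% = MG132 at 30 µM as the positive control and 0% = DMSO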
HSF1 activator: increases HSF-1 driven luciferase reporter signal; NIH3T3-HGL HSF-1 luciferase reporter, MG132, 8 h; 100% = twice DMSO control signal; activation, % at 9 µM; actives 1.7% (n = 300,000);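 active means mean replicate activation of at least 50% with a set share of replicates each reaching 50%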;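 further: 0% = median of the neutral control wells and 100% = twice that signal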
Hsp70 act DR: activates Hsp70 transcription in dose response | shares compounds with Hsp70 activator | HeLa hsp70.1pr-luc reporter, luciferase luminescence | calls only at 99 µM | actives 10% (n = 70) | AID 1252;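 active means over 50% activation at some tested dose; inactive means under 50% activation at every tested dose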
zVAD death conf: confirmed blocker of zVAD induced death in L929 cells | shares compounds with zVAD death inh | L929 zVAD-induced necroptosis rescue, ATP luminescence, 24 h | activation (protection from necroptosis), % at 10 µM | actives 16% (n = 760) | AID 463117;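 active means mean protection from necroptosis of at least 50% over duplicate tests; inactive means mean protection below 50%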;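 further: 0% = cells with zVAD alone and 100% = vehicle cells without zVAD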
Active calls of the source: *; i = inactive; ? = inconclusive; · = no result shown; + = active, no number. A selection: hits, their analogues and other compounds. The true share with any hit is near 1.9%.

SMILES	zVAD death inh	TNF death inh	Hsp70 activator	HSF1 activator	Hsp70 act DR	others
CCN(CC)C(=S)Oc1ccc(Cl)cc1Cl	0.2	-2.5	·	-6.9	·
CCOC(=O)C1CCN(c2ccc([N+](=O)[O-])cc2)CC1	0.2	-0.3	5.7*	20.8	i
C/C(=N\OCc1ccc(C#N)cc1)c1cc2ccccc2o1	78.4*	0.7	·	8.8	·	zVAD death conf=1.5
COc1ccc(N=Nc2[nH]c3ccc(C)cc3c2O)cc1	0.5	0.5	5.6*	-3.6	i
CC(C)(C)C1C/C(=C/c2ccccn2)C(=O)/C(=C/c2ccccn2)C1 (centres undefined)	35.1	14.6	46.3*	-31.0	+
Cc1cc(C)cc(N(CC(=O)N2CCn3c2nc2ccccc23)S(=O)(=O)c2c(C)noc2C)c1	-0.2	-1.8	-0.1	-0.9	·
C[N+]1=C(/C=C/Nc2ccccc2Cl)C(C)(C)c2ccccc21	0.8	0.5	0.0	-26.7	·
N#C/C(=C(/O)COC(=O)CCc1ccc(S(=O)(=O)N2CCOCC2)cc1)c1nc2ccccc2[nH]1	77.5*	8.6	-0.3	9.8	·	zVAD death conf=13.3
COc1ccc(CNC(=O)CCNS(=O)(=O)c2cc(Br)cnc2N)cc1	·	·	·	-12.9	·
Cc1ccc(-c2nc3cc(N)ccc3o2)cc1	0.1	-5.9	-0.3	4.2	·
Cc1cc(C)nc(SCc2nnc(SCC(=O)Nc3cc(C(F)(F)F)ccc3Cl)o2)n1	2.7	1.3	5.7*	28.2	i
Cc1ccc(O)c(CNc2cnc3ccccc3c2)c1	·	·	·	29.9	·
COc1ccc(CCNc2cc(C)nc3c(-c4ccccc4)c(C)nn23)cc1OC	2.3	3.5	-0.1	13.2	·
CCC(=O)n1nc(-c2cccnc2)nc1NCc1ccccc1	79.3*	2.4	0.2	-1.0	·	zVAD death conf=7.6
NC(=O)NOCc1ccc(Cl)cc1Cl	84.3*	2.3	-0.1	-3.0	·	zVAD death conf=26.2
C=CCSc1nccc(-c2nn(-c3ccc(C)cc3)ccc2=O)n1	0.9	-6.0	16.5*	1.8	i
CCCCCCCn1c(=O)c(C(=O)OC)c(N)c2ccccc21	-1.0	-16.0	·	36.4	·
C=CCN=c1scc(-c2ccc(F)cc2)n1/N=C/c1ccccn1	0.1	2.5	-0.2	47.0	·
Cc1cccc2cc(CN(CC3CCCO3)C(=S)NCc3ccco3)c(=O)[nH]c12 (centres undefined)	0.2	0.6	0.0	16.5	·
O=C(Oc1oc(-c2ccco2)nc1C=Nc1ccccc1)c1ccoc1	1.1	-19.3	-0.3	-85.9	·
C=CCc1cccc(CNc2nc3ccccc3n2CC)c1O	0.1	-1.7	-0.4	28.3	·
COc1ccc(CCNC(=O)c2ccc3c(c2)NC(=O)C(CSCc2cc(C)ccc2C)N3)cc1OC (centres undefined)	·	·	·	2.8	·
COc1ccc(C(c2c(O)ccc3ccccc23)N2CCOCC2)c(OC)c1 (centres undefined)	12.7	-3.0	6.4*	105.8*	i
COC(=O)c1c(NC(=O)CN2CCN(c3ncccn3)CC2)sc(C(N)=O)c1C	·	·	·	-9.1	·
Nc1ccn(Cc2ccc(F)cc2)n1	0.1	2.3	-0.3	-5.5	·
SMILES	zVAD death inh	TNF death inh	Hsp70 activator	HSF1 activator	Hsp70 act DR	others
O=C(OCn1ncc(Br)c(Br)c1=O)c1ccccc1Cl	44.2	-14.3	16.9*	-74.2	+
CCCCS(=O)(=O)/C=C\C=C/S(=O)(=O)CCCC	22.1	-12.1	55.7*	-84.0	i
COc1cccc(Nc2nc(-c3sc(C)nc3C)cs2)c1	·	·	·	41.2	·
C/C(CC(=O)Nc1ccc(C)c(Cl)c1)=N\NC(=O)Cc1ccccc1	0.5	2.9	0.0	?	·
O=[N+]([O-])c1cccc(N/N=C/c2cccc3ccccc23)c1	0.2	1.1	-0.3	-3.3	·
Cn1cc([N+](=O)[O-])c(C(=O)n2cccn2)n1	-0.7	0.5	·	-31.2	·
Cc1ccc(-n2c(Cl)c(Cl)nc(Cl)c2=O)cc1	0.2	-9.7	6.4*	·	i
COc1ccc(/C=C/C(=O)c2cc(F)ccc2OC(=O)c2ccccc2OC)cc1OC	-2.3	-9.5	9.9*	69.2*	i
Cc1cn(-c2cc(C(=O)Nc3ccc(C)c(NC(=O)C(=O)c4c[nH]c5ccccc45)c3)cc(C(F)(F)F)c2)cn1	77.4*	-10.1	·	-38.8	·	zVAD death conf=70.8*
O=C(c1cccc([N+](=O)[O-])c1)n1nc(-c2ccccc2)nc1NCc1ccccc1	80.3*	4.1	-0.3	12.8	·	zVAD death conf=3.1
CC(C)c1ccc2oc(-c3ccc(N)cc3)nc2c1	0.5	-4.2	-0.7	-15.6	·
CCC(=O)N1CCN(c2ccc(NC(=O)c3ccc([N+](=O)[O-])o3)cc2Cl)CC1	27.1	-11.7	42.8*	128.4*	i
COc1ccc(-c2oc3ncnc(NCCN4CCOCC4)c3c2-c2ccc(OC)cc2)cc1	19.9	-7.6	-0.1	-10.0	·
C=CCNC(=O)CSc1ccc(Cl)cc1	0.5	0.2	-0.2	-7.6	·
CCCOc1c(Br)cc(C(=O)NCC)cc1OC	-0.9	-2.3	6.0*	2.3	i
CCOc1cccc(/C=N/NC(=S)Nc2ccccc2[N+](=O)[O-])c1O	4.7	-4.8	-0.4	-81.6	·
COc1ccc(NC(=O)Nc2nnc(C(C)C)s2)cc1	95.3*	-2.3	0.0	35.3	·	zVAD death conf=2.7
O=Cc1s/c(=N\S(=O)(=O)c2ccccc2)n(CCCCl)c1Cl	6.3	19.4	10.6*	60.5*	i
CCCC(=O)n1nc(-c2cccnc2)nc1NCc1cccs1	77.1*	1.7	0.2	-3.3	·	zVAD death conf=0.7
CC1(C(=O)OCC(=O)Nc2ccc3ccccc3c2)CC1(Cl)Cl (centres undefined)	78.0*	3.0	0.1	66.0*	·	zVAD death conf=2.1
CCCC(=O)n1nc(-c2cccnc2)nc1NCc1ccccc1	79.1*	2.1	0.1	31.6	·	zVAD death conf=1.2
N#C/C(=C/c1ccc(N2CCCCCC2)o1)c1ccc(Cl)cc1	1.1	-6.4	6.3*	92.9*	i
O=C(N/N=C(\c1ccccc1)c1cccnc1)c1ccc(O)cc1	·	·	·	-8.8	·
CN(C)c1ccc(/C=C(\C#N)c2ccccn2)cc1	1.1	-4.8	-0.7	39.1	·
CC1C/C(=C/c2ccccn2)C(=O)/C(=C/c2ccccn2)C1 (centres undefined)	32.2	-14.8	314.0*	89.0*	+
SMILES	zVAD death inh	TNF death inh	Hsp70 activator	HSF1 activator	Hsp70 act DR	others
Cc1nn(C)c(C)c1NC(=O)c1ccc(S(=O)(=O)N(C)C)cc1	-0.2	-0.9	6.6*	21.2	i
COC(=O)c1ccc2c(c1)C(C)(C)C(/C=C/c1ccccc1O)=[N+]2C	41.5	-2.8	8.4*	32.4	+
COc1ccc(NC(=O)/C(Cl)=C(/Cl)S(=O)Cc2ccc(Cl)cc2)cn1 (centres undefined)	13.7	-14.1	42.9*	·	i
COCCN(Cc1cc2cc(C)c(C)cc2nc1Cl)C(=O)N1CCOCC1	2.1	2.7	-0.1	-3.1	·
O=C(CN1C(=O)NC2(CCc3ccccc32)C1=O)c1c[nH]c2ccccc12 (centres undefined)	·	·	·	-7.6	·
CCOc1ccc(NC(=O)c2ccc(NC(=S)NC3CC3)cc2)cc1	5.9	1.0	9.4*	32.6	i
COc1ccc(CC(=O)Nc2nnc(C(C)C)s2)cc1	81.5*	1.8	-0.2	15.8	·	zVAD death conf=1.2
